Assay results: PubChem BioAssay
Values without a mark were called inactive.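 How the source made its calls, unless noted: active means luciferase signal above three times the same-plate solvent-only control wells; inactive means the rest.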

How the values were obtained:
[1] = molecular target: 6-phosphogluconate dehydrogenase, decarboxylating (Homo sapiens) (UniProt P52209); experiment: inhibition of human phosphogluconate dehydrogenase – biochemical, recombinant enzyme, NADPH absorbance, primary screen (AID 1159550;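 active means at least 20% inhibition of 6-phosphogluconate dehydrogenase activity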); settings: recombinant 6PGD, NADPH absorbance 341 nm; at 10 µM; hits give high values
[2] = molecular target: Mitogen-activated protein kinase 7 (Homo sapiens) (UniProt Q13164); experiment: Gal4-ERK5 driven luciferase induction – cell-based, HTS, primary screen (AID 1508626); settings: HeLa Gal4-ERK5 transactivation, 18 h, at 5 µM, hits give high values;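 further: luciferase driven by Gal4-ERK5 fusion binding five Gal4 sites before minimal TATA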
Chain of Mitogen-activated protein kinase 7 (Homo sapiens) (Q13164 whole entry, looked up, the tested form may be a part): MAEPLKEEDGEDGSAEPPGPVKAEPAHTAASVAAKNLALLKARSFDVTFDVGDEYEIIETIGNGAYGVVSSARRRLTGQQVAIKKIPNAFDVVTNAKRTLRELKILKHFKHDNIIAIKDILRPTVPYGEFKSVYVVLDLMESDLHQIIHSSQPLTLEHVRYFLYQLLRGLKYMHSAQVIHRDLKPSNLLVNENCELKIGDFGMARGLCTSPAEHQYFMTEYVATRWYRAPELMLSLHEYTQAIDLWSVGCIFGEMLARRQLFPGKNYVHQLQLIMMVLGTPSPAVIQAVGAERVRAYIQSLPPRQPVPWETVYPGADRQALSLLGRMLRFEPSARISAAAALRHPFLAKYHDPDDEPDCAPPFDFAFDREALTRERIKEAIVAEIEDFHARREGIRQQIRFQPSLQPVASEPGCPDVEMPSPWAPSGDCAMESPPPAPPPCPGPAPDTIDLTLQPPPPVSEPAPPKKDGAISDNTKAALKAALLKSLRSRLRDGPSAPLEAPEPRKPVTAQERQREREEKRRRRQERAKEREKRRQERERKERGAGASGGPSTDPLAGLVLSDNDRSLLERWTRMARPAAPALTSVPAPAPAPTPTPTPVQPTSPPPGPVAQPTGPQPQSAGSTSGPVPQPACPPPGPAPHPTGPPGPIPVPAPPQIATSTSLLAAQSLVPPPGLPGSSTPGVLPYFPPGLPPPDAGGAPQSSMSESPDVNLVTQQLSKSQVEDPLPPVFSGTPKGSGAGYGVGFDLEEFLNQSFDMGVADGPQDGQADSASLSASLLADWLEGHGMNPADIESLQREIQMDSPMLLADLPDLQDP

Chain of 6-phosphogluconate dehydrogenase, decarboxylating (Homo sapiens) (P52209 whole entry, looked up, the tested form may be a part): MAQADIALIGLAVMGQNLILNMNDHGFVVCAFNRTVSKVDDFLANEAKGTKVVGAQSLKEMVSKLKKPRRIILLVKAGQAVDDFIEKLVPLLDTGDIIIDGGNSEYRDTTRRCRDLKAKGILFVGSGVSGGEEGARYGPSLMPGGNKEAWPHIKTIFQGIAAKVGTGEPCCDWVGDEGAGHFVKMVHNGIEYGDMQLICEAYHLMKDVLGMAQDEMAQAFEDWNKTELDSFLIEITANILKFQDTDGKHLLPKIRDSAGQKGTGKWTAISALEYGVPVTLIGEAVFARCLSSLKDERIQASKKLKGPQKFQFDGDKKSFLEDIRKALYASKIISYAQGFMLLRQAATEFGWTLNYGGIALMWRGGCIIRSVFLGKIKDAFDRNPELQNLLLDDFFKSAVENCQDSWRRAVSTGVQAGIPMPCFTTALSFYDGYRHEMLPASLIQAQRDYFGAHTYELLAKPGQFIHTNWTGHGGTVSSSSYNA

| SMILES | inhibition [1] [%] | luciferase signal [2] [AU] |
| --- | --- | --- |
| CC(=O)O[C@H]1CC[C@@]2(C)[C@H](CC[C@@H]3[C@@H]2CC[C@]2(C)[C@@H]4[C@H](C[C@@H]32)O[C@]2(CC[C@@H](C)CO2)[C@H]4C)C1 | 13.5 | 44 |
| COc1ccc(C(C)=O)c(OC)c1 | -3.95 | 76 |
| COc1cccc2c1CCC1=CC(=O)CC[C@@]12C | -1.6 | 40 |
| CC(=O)O[C@@H]1CC(=O)[C@@]2(C)C(CC(=O)[C@]3(C)C2CC[C@@]2(C)[C@H](c4ccoc4)OC(=O)C4OC423)C1(C)C (some centres undefined) | 9.95 | 24 |
| CC(=O)O[C@H]1CC[C@@]2(C)C(=CC=C3[C@@H]4CC[C@H]([C@H](C)/C=C/[C@H](C)C(C)C)[C@@]4(C)CC[C@@H]32)C1 | 14.6 | 72 |
| COc1ccc(-c2cc(=O)c3c(O)c(OC)c(O[C@@H]4O[C@H](CO[C@@H]5O[C@@H](C)[C@H](O)[C@@H](O)[C@H]5O)[C@@H](O)[C@H](O)[C@H]4O)cc3o2)cc1 | -2.78 | 76 |
| COc1cc(OC)c2c(c1Cl)O[C@@]1(C(=O)CC(=O)C[C@H]1C)C2=O | 4.62 | 48 |
| COS(C)(=O)=O | 6.76 | 124 |
| COC(=O)C[C@H]1C(C)(C)[C@@H](OC(C)=O)[C@@H]2CC3C4CC(=O)O[C@@H](c5ccoc5)[C@]4(C)CCC3[C@@]1(C)C2=O (some centres undefined) | 7.27 | 28 |
| COC(=O)C[C@H]1C2(C)CC34OC5(C)O[C@@]6([C@H](OC)C(OC(=O)C(C)C)[C@]7(C)C(/C(=C(/OC)C(C)C)C(=O)O[C@H]7c7ccoc7)[C@@]6(O5)[C@H](OC)[C@@]3(OC)C2OC(C)=O)[C@]14C (some centres undefined) | -3.86 | 20 |
| C[C@H]1[C@H](C)CC[C@]2(C(=O)O)CC[C@]3(C)C(=CC[C@@H]4[C@@]5(C)C[C@@H](O)[C@H](O)[C@@](C)(CO)[C@@H]5[C@H](O)C[C@]43C)[C@H]12 | 2.44 | 48 |
| C[C@@H]1CC[C@@]2(OC1)O[C@H]1C[C@H]3[C@@H]4CC[C@H]5C[C@@H](O)CC[C@]5(C)[C@H]4CC[C@]3(C)[C@H]1[C@@H]2C | -2.45 | 36 |
| C[C@@H]1O[C@@H](Oc2c(-c3ccc(O)c(O)c3)oc3cc(O)cc(O)c3c2=O)[C@H](O)[C@H](O)[C@H]1O | -14.2 | 52 |
| COC(=O)[C@]1(C)CCC[C@]2(C)c3ccc(C(C)C)cc3C(=O)CC12 (some centres undefined) | 13.7 | 32 |
| C[C@H](CCC(=O)O)[C@H]1CC[C@H]2[C@@H]3CC[C@@H]4C[C@H](O)CC[C@]4(C)[C@H]3C[C@H](O)[C@]12C | -3.07 | 28 |
| COC(=O)[C@@H]1OC(=O)C2OC23[C@@]1(C)CCC1[C@]2(C)C(C[C@H](O)[C@]13C)C(C)(C)[C@H](OC(C)=O)C[C@@H]2OC(C)=O (some centres undefined) | -8.14 | 24 |
| COC(=O)C1=CO[C@@H](O[C@@H]2O[C@H](CO)[C@@H](O)[C@H](O)[C@H]2O)[C@@H]2[C@@H](C)[C@@H](O)C[C@H]12 | 6.61 | 20 |
| COC(=O)C[C@H]1C(C)(C)[C@@H](O)[C@@H]2CC3=C4CC(O)O[C@@H](c5ccoc5)[C@]4(C)CCC3[C@@]1(C)C2=O (some centres undefined) | -13.5 | 36 |
| CO[C@H]1C=C[C@@]23c4cc5c(cc4CN(C[C@@H]2O)[C@H]3C1)OCO5 | 13.8 | 44 |
| C=C1[C@@H]([C@@]2(C)C=CC(=O)C(C)(C)[C@@H]2CC(=O)OC)CC[C@@]2(C)C(c3ccoc3)OC(=O)[C@H]3O[C@]132 (some centres undefined) | 0.696 | 20 |
| COC(=O)CCCOc1ccc(Cl)cc1Cl | -8.02 | 60 |

| SMILES | inhibition [1] [%] | luciferase signal [2] [AU] |
| --- | --- | --- |
| O=C(NCO)c1cccnc1 | -8.21 | 68 |
| COc1cccc(/C=C/C(=O)O)c1C(C)C | 0.939 | 24 |
| CC1(C)C2CC(=O)O[C@@]3(C)C4=CC(=O)O[C@@H](c5ccoc5)[C@]4(C)CCC3[C@@]2(C)C=C[C@H]1O (some centres undefined) | 9.39 | 20 |
| COc1ccc2ccc(=O)oc2c1 | 6.96 | 44 |
| C/C(=C\CO)CCC[C@H](C)CCC[C@H](C)CCCC(C)C | 5.74 | 72 |
| CC(=O)OC[C@H]1O[C@@H](Oc2cc(OC(C)=O)c3c(=O)cc(-c4ccc(OC(C)=O)cc4)oc3c2)[C@H](OC(C)=O)[C@@H](OC(C)=O)[C@@H]1OC(C)=O | 6.51 | 80 |
| CC(=O)O[C@]1(C)CC[C@@]23C[C@@H]1C(C)(C)[C@@H]2CC[C@H]3C | 13.3 | 56 |
| OC[C@H]1O[C@@](CO)(O[C@H]2O[C@H](CO)[C@@H](O)[C@H](O)[C@H]2O)[C@@H](O[C@H]2O[C@H](CO)[C@@H](O)[C@H](O)[C@H]2O)[C@@H]1O | 15.1 | 60 |
| COc1ccc(-c2oc3cc(O[C@@H]4O[C@H](CO)[C@@H](O)[C@H](O)[C@H]4O)c(OC)c(O)c3c(=O)c2OC)cc1O | -33.5 | 172 |
| CC(=O)OC1CC2C(C)(C)C(=O)CCC2(C)C2CCC3(C)C(c4ccoc4)OC(=O)C4OC43C12C (centres undefined) | 11.7 | 20 |
| CC(=O)O[C@H]1C[C@@H](OC(C)=O)C(C)(C)[C@@H]2C[C@@H](OC(C)=O)[C@]3(C)[C@H](CC[C@@]4(C)[C@H](c5ccoc5)OC(=O)[C@H]5O[C@@]534)[C@@]12C | -4.75 | 12 |
| C[C@H](CCC(=O)O)[C@H]1CC[C@H]2[C@@H]3[C@H](O)C[C@@H]4C[C@H](O)CC[C@]4(C)[C@H]3C[C@H](O)[C@]12C | -7.09 | 28 |
| CC(=O)Oc1c(-c2ccccc2)oc2c(CC=C(C)C)c3c(c(OC(C)=O)c2c1=O)C=CC(C)(C)O3 | 7.48 | 40 |
| COc1cc(C)c(C(=O)Oc2cc(C)c(C(=O)O)c(O)c2C)c(O)c1C=O | 2.14 | 120 |
| CC(C)CCC[C@@H](C)[C@H]1CC[C@H]2[C@@H]3C[C@@H](O)[C@@]4(O)C[C@@H](O)CC[C@]4(C)[C@H]3CC[C@]12C | -2.71 | 88 |
| CC1(O)CC2C(CC1O)C2(C)C (centres undefined) | 13.8 | 60 |
| COc1ccc(-c2cc(=O)c3ccccc3o2)cc1 | -3.26 | 112 |
| C[C@@H]1CC[C@H]2C(C)(C)[C@H]3C[C@@]12CC[C@@]3(C)O | 1.71 | 28 |
| COc1cc(C)c(C(=O)O)c(O)c1 | -0.391 | 80 |
| CC1(C)CC[C@]2(C)CC[C@]3(C)C(=CC[C@@H]4[C@@]5(C)CC[C@H](O)C(C)(C)[C@@H]5CC[C@]43C)[C@@H]2C1 | 10.2 | 20 |
| CC1C2[C@]3(CC[C@H]1C)CCC1(C)[C@@]2(C=CC2[C@@]4(C)CCC(=O)C(C)(C)C4CC[C@]21C)OC3=O (some centres undefined) | 17.9 | 100 |
